Compound activity deposited in PubChem by National Center for Advancing Translational Sciences (NCATS).
The sample as a whole holds a higher share of hits than the screen did.
HT1080 IDH1KD tx: toxicity to HT-1080 IDH1 knockdown cells (counter line); HT-1080 IDH1 knockdown viability, ATP luminescence, 48 h; Potency, µM (series often up to 46.1 µM), actives largely listed as cytotoxic; hit rate 2% among 360,000
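CellTiter-Glo luminescence after 48 h compound exposure at 37 degrees C of IDH1-knockdown HT-1080 cells in 5% FBS RPMI. %Activity scaled between DMSO wells and cell-free media wells, with curves fitted and assigned curve classes.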
TDP1 cell noCPT: qHTS for Inhibitors of human tyrosyl-DNA phosphodiesterase 1 (TDP1): qHTS in cells in absence of CPT. DT40 Tdp1-/- hTDP1 cells, no CPT, ATP luminescence, 48 h. Potency, µM (series often up to 46.2 µM), most hits filed as inhibitors. hit rate 15% among 420,000; also: nearly all actives have a fitted effect of over 55% in size
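DT40 Tdp1-/-;hTDP1 cells, no CPT (DMSO vehicle only), 400 cells/well; compounds pin-transferred; ≥48 hr, 37 °C; CellTiter-Glo 30 min RT dark, luminescence read.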
IL-1B inflam inh: inhibitors of inflammasome signaling (IL-1 beta secretion); THP-1 LPS/ATP IL-1B secretion, AlphaLISA, 16 h; hits give low values; activity change, % at 57.5 µM; hit rate 4.7% among 360,000; in the data active = activity change below about -50%; inconclusive = mostly about -30% to -49%
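Secreted IL-1B measured by AlphaLISA bead assay after 16 h compound exposure of THP-1 cells; compounds (final up to 57.5 uM) added 1 h before LPS (250 ng/mL) and ATP (1.25 mM) stimulation; lower signal means less secretion.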
HT1080NT lethal: kills 2HG-producing HT-1080-NT fibrosarcoma cells; Potency, µM (titrated, usually from 46.1 µM), usual class: cytotoxic; HT-1080-NT fibrosarcoma viability, CellTiter-Glo ATP luminescence, 48 h; hit rate 1.6% among 360,000;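 also: NT is the 2HG producing partner of a matched IDH1 knockdown line; nearly all actives have a fitted effect of over 55% in size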
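Compounds were tested in concentration-response format on HT-1080-NT cells for 48 hours at 37 degrees C. Cell viability came from CellTiter-Glo luminescence; curves were classified by r2, response magnitude and activity.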
TDP1 cell CPT: DT40-hTDP1 cell growth loss with CPT; AID 686979; hit rate 12% among 420,000; chicken DT40 Tdp1-/-;hTDP1 cells + 20 nM CPT, ATP luminescence, 48 h; Potency, µM (titrated, usually from 46.2 µM), most hits filed as inhibitors; also: nearly all actives have a fitted effect of over 55% in size
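Cell growth measured by CellTiter-Glo luminescence after a minimum 48 h, 37 C compound exposure with 20 nM CPT in Tdp1-knockout DT40 cells stably expressing hTDP1, seeded 400/well; qHTS titration format.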
ALOX12 inh: blocks human arachidonate 12S-lipoxygenase. P18054. purified 12hLO, xylenol orange hydroperoxide absorbance. Potency, µM (titrated, usually from 108 µM), most hits filed as inhibitors. hit rate 1.1% among 580,000
Target sequence (P18054 whole entry, looked up): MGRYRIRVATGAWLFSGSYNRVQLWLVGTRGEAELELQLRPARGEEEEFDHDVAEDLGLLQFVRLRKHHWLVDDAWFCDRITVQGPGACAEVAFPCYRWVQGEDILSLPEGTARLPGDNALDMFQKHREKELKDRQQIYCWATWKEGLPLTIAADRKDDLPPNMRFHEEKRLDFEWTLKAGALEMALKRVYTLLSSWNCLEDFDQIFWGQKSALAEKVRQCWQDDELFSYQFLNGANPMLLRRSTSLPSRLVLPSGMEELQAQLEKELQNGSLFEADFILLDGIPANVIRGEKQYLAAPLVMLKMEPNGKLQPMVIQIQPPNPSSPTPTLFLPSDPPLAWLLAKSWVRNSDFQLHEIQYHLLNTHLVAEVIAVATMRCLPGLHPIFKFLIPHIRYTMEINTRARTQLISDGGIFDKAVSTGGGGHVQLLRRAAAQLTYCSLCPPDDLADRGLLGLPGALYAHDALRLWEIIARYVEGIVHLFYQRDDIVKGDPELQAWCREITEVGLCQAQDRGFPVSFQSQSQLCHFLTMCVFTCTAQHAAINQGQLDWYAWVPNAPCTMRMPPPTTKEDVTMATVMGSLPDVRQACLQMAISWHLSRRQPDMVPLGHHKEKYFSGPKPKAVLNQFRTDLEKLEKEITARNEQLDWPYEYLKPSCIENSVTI
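Purified human 12hLO at 150 nM in 25 mM Hepes, 0.01% Triton X-100, pH 7.0, preincubated 15 min at room temperature with compound. Reaction started with 40 uM arachidonic acid, 30 min at room temperature. Hydroperoxide measured by Fe-xylenol orange, 573/405 nm absorbance ratio.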
A number is an active result. Unless noted, calls follow the shape of the dose curve; as a rule, active = well fitted curve in the direction sought with a large enough effect; inconclusive = small, poorly fitted or top-dose-only effect, or another doubt; inactive = no such curve, though single readings can be large; an effect the other way counts as inactive or inconclusive.

Screening NS(=O)(=O)c1ccc(CCC(=O)Nc2nc3c(s2)CCCC3)cc1 returned ALOX12 inh inactive.
Screening COc1cccc(NC(=O)CN(C)CC(=O)Nc2c(C)cccc2C)c1 returned ALOX12 inh inactive.
Screening COc1ccc2c(c1)CCc1c-2n[nH]c1C(=O)NCCC(C)C returned HT1080 IDH1KD tx inconclusive, TDP1 cell noCPT inconclusive, IL-1B inflam inh -60, HT1080NT lethal inactive, TDP1 cell CPT inconclusive and ALOX12 inh inactive.
For O=C(Nc1cccc(S(=O)(=O)N2CCCC2)c1)c1cc(=O)[nH]c2ccccc12 the results were HT1080 IDH1KD tx inactive, TDP1 cell noCPT inactive, IL-1B inflam inh inactive, HT1080NT lethal inactive, TDP1 cell CPT inactive and ALOX12 inh inactive.
CCC(CO)Oc1cc(NCc2ccccn2)c2ncn(C(C)C)c2c1 (centres undefined) was read as HT1080 IDH1KD tx inactive, TDP1 cell noCPT inactive, IL-1B inflam inh inactive, HT1080NT lethal inactive, TDP1 cell CPT inactive and ALOX12 inh inactive.
O=C(NCCCn1cccn1)C1Cn2cccc2C(=O)N1Cc1ccccc1 (centres undefined) was read as ALOX12 inh inactive.
CCCCCOc1ccc(/C=C/C(=O)O)cc1 was read as ALOX12 inh inactive.
Screening O=C(c1ccccc1)C(c1ccccc1)c1ccccc1 returned HT1080 IDH1KD tx inactive, TDP1 cell noCPT inactive, IL-1B inflam inh inactive, HT1080NT lethal inactive, TDP1 cell CPT inactive and ALOX12 inh inactive.
`CC(C)C[C@H]1COCCS(=O)(=O)N1Cc1cccc(Cl)c1` gave HT1080 IDH1KD tx inactive, TDP1 cell noCPT inconclusive, IL-1B inflam inh inactive, HT1080NT lethal inactive, TDP1 cell CPT 15µM and ALOX12 inh inactive.
`COc1ccc(NC(=O)CCc2c[nH]c3ccccc23)cc1` gave ALOX12 inh inactive.
For Cc1ccc(SCCN2CCC(NC(=O)OCc3ccccc3)CCC2=O)cc1 (centres undefined) the results were HT1080 IDH1KD tx inactive, TDP1 cell noCPT 18µM, IL-1B inflam inh inactive, HT1080NT lethal inactive, TDP1 cell CPT inconclusive and ALOX12 inh inactive.
Screening Cc1oc2cc(OCC(=O)OC(C)C)ccc2c(=O)c1-c1ccc(Cl)cc1 returned ALOX12 inh inactive.
Cc1ccc(-c2csc(Nc3ccc(O)c(C(=O)O)c3)n2)cc1 was read as ALOX12 inh 35.5µM.
COc1cc2c(-c3ccccc3C)nc3c(c(C)nn3-c3ccccc3)c2cc1OC was read as TDP1 cell noCPT inconclusive, TDP1 cell CPT 23µM and ALOX12 inh inactive.
Screening CC(C)c1noc(COc2ccc(C(=O)NC3CCCC3)cc2)n1 returned ALOX12 inh inactive.
Screening Cc1ccc(C)c(CSc2c(C(C)C)cnc3c2c(=O)n(C)c(=O)n3C)c1 returned TDP1 cell noCPT inconclusive, TDP1 cell CPT 18.4µM and ALOX12 inh inactive.
COc1ccc(OC)c(-c2noc(CSc3nnc(-c4ccccc4)n3-c3ccccc3)n2)c1 was read as TDP1 cell noCPT 5.17µM, TDP1 cell CPT 14.6µM and ALOX12 inh inactive.
For Cc1ccc(NC(=O)CN2CCCC2c2cccn2C)cc1C (centres undefined) the results were HT1080 IDH1KD tx inactive, TDP1 cell noCPT inconclusive, IL-1B inflam inh inactive, HT1080NT lethal inactive, TDP1 cell CPT inactive and ALOX12 inh inactive.
For COc1ccc(NC(=O)CN(c2ccc([N+](=O)[O-])cc2)S(=O)(=O)c2ccccc2)c(OC)c1 the results were HT1080 IDH1KD tx inactive, TDP1 cell noCPT inconclusive, IL-1B inflam inh inactive, HT1080NT lethal inactive, TDP1 cell CPT inconclusive and ALOX12 inh inactive.
O=C(CCCCn1c(=O)c2ccccc2n(Cc2ccccc2F)c1=O)NCc1ccc2c(c1)OCO2 was read as TDP1 cell noCPT inconclusive, TDP1 cell CPT inactive and ALOX12 inh inactive.
`CN(Cc1ccc(Cl)cc1Cl)C(=O)C1CSC2(C)CCC(=O)N12` (centres undefined) gave HT1080 IDH1KD tx inactive, TDP1 cell noCPT 16µM, IL-1B inflam inh inactive, HT1080NT lethal inactive, TDP1 cell CPT 13µM and ALOX12 inh inactive.
Screening CC(C)c1ccc(OCC(=O)Nc2cc(C(F)(F)F)ccc2N2CCOCC2)cc1 returned ALOX12 inh inactive.
`CCCCCC1CC(=O)NC1(C(=O)OCC)C(=O)OCC` (centres undefined) gave HT1080 IDH1KD tx inactive, TDP1 cell noCPT inactive, IL-1B inflam inh -64, HT1080NT lethal inactive, TDP1 cell CPT inactive and ALOX12 inh inactive.
`COc1ccc(NC(=O)Nc2nnc(Cc3ccc(F)cc3)s2)cc1` gave HT1080 IDH1KD tx inconclusive, TDP1 cell noCPT 25.9µM, IL-1B inflam inh inactive, HT1080NT lethal inactive, TDP1 cell CPT inactive and ALOX12 inh inactive.
Cc1sc2ccccc2[n+]1C was read as TDP1 cell noCPT 3.2µM and TDP1 cell CPT 4µM.
CCOc1ccc(NC(=O)N(C(C)C)C2CCN(C(C)=O)CC2)cc1 was read as TDP1 cell noCPT inactive, TDP1 cell CPT inactive and ALOX12 inh inactive.
For C[N+](C)(C)CCSSCC[N+](C)(C)C the results were ALOX12 inh 4µM.
Screening COc1cc(C(=O)NC(=S)N(CCc2ccccc2)CCc2ccccc2)cc(OC)c1OC returned HT1080 IDH1KD tx inconclusive, TDP1 cell noCPT 21µM, IL-1B inflam inh inactive, HT1080NT lethal inactive, TDP1 cell CPT 23µM and ALOX12 inh inconclusive.
Screening COc1cc(/C=C/c2ccc3cccc(O)c3n2)ccc1OC(C)=O returned ALOX12 inh inactive.
CNC(=O)c1ccc(-c2cc3onc(-c4ccccc4)c3c(=O)n2C)cc1 was read as HT1080 IDH1KD tx inactive, TDP1 cell noCPT 23µM, IL-1B inflam inh inactive, HT1080NT lethal inactive, TDP1 cell CPT 18µM and ALOX12 inh inconclusive.
For CCOC(=O)Cc1csc(NC(=O)COc2ccc(N(C)S(=O)(=O)c3cccs3)cc2)n1 the results were HT1080 IDH1KD tx inactive, TDP1 cell noCPT 29.1µM, IL-1B inflam inh inactive, HT1080NT lethal inactive, TDP1 cell CPT inconclusive and ALOX12 inh inactive.
For Cc1nn(Cc2ccccc2)c(C)c1C(=O)OCC(=O)c1cc(C)n(C2CC2)c1C the results were HT1080 IDH1KD tx inactive, TDP1 cell noCPT 18.4µM, IL-1B inflam inh -58.4, HT1080NT lethal inactive, TDP1 cell CPT 23.1µM and ALOX12 inh inactive.
